ugtP null kill: kills S. aureus RN4220 lacking UgtP; growth inhibition, % (test concentration not listed); S. aureus RN4220 ugtP deletion, OD600 growth, 16 h; 0.54% of 330,000 active; in the data active means growth inhibition above about 68%;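 further: plate controls were untreated wells for no effect and antibiotic for full effect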
Mtb hypoxia inh: Mtb hypoxia fluorescent reporter inhibition; M. tuberculosis hypoxia-regulated fluorescent reporter, fluorescence; fluorescence inhibition, % (concentration not given with the values); 0.1% of 300,000 active; AID 1159583; in the data active means fluorescence inhibition mostly above about 23%, no sharp cut-off; inactive means mostly below about 17%
RN4220 kill: kills Staphylococcus aureus RN4220; S. aureus RN4220 growth, OD600, 16 h; inhibition, % (concentration not given with the values); 0.33% of 330,000 active; AID 1259311; in the data active means inhibition above about 85%;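 further: plate controls were untreated cells for no effect and reference antibiotic for full effect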
BH1578 lux ind: quorum light induction in luxS cqsA deficient V. cholerae; activation, % at 18.7 µM; V. cholerae BH1578 lux reporter, luminescence, 6 h; 0.16% of 350,000 active; in the data active means activation mostly above about 9.7%, no sharp cut-off; inconclusive means no clear call, values can overlap the other calls; inactive means mostly below about 3.7%
PfHsp40 rescue: rescue of PfHsp40-mediated yeast toxicity; S. cerevisiae expressing PfHsp40, growth rescue, ATP luminescence; 0.68% of 340,000 active; growth rescue, % at 12.5 µM; AID 504582; in the data active means growth rescue above about 28%, passing the limit was not always enough; inconclusive means no clear call, values can overlap the other calls;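 further: yeast W303a lacking pdr1 and pdr3 grown in galactose medium; growth measured after three days at 30 °C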
CCHF vOTU inh-1: CCHFV vOTU protease inhibition; 0.55% of 370,000 active; inhibition, % at 11.5 µM; Pep-AMC fluorescence; further: 0% = vehicle wells with enzyme and 100% = no enzyme wells
CCHF vOTU inh-2: confirmation of CCHF virus vOTU protease inhibitors; shares compounds with CCHF vOTU inh-1; Recombinant CCHFV vOTU, Pep-AMC fluorescence; inhibition, % at 11.5 µM; 17% of 1,900 active; AID 686976
Starred values were filed as active, the others as inactive; i = inactive; ? = inconclusive; . = not tested or not shown. Sampled rows, rich in hits. Any-hit rate of the full collection: about 1.7%. Unless noted, no stated cut-off is given here; in the data, active means inhibition above about 30%; inactive means the rest.

SMILES	ugtP null kill	Mtb hypoxia inh	RN4220 kill	BH1578 lux ind	PfHsp40 rescue	CCHF vOTU inh-1	CCHF vOTU inh-2
COc1ccc2c(c1)C(=O)CCC2c1ccccc1 (stereo not given)	4	2	1	i	?	16	.
Cn1cc(/C=C2\SC(=S)N(NC(=O)c3ccccc3Cl)C2=O)c2ccccc21	-3	12	-5	0	0	31*	27
Cc1cc(C)c(S(=O)(=O)NN=Cc2ccc([N+](=O)[O-])o2)c(C)c1	16	-4	-3	.	.	.	.
Cc1ccc(S(=O)(=O)N2[C@@H](c3ccc(Cl)c(Cl)c3)C(C(=O)O)=C[C@H]2CC2CCCC2)cc1	-15	-2	18	-1	-1	34*	18
COc1ccc(NC(=O)N(C)CC2Oc3ccc(NS(=O)(=O)c4ccc(F)cc4)cc3C(=O)N(C(C)CO)CC2C)cc1 (stereo not given)	-3	-1	-2	.	.	.	.
Cc1noc(C)c1C(=O)OCC(=O)Nc1ccc(N2CCOCC2)cc1	0	8	-2	0	-1	32*	-12
O=C(CNC(=O)c1ccco1)NN=Cc1ccc(O)c([N+](=O)[O-])c1	-1	25	3	.	.	.	.
COc1cccc(C=NN2C(=O)NC3(CCCCC3)C2=O)c1O	1	19	3	.	.	.	.
Oc1ccc(Cl)cc1CNc1cccc2cccnc12	73	3	-8	i	2	102*	-4
OC(Cn1ccnc1)c1ccc(Cl)cc1Cl (stereo not given)	4	4	11	i	-1	-12	.
O=C1C2CCCN2C(c2cccs2)N1c1ccc(Cl)cc1 (stereo not given)	1	10	1	i	-1	31*	-11
Cc1ccc(-c2onc3ccc(C(=O)/C=C/N(C)C)cc23)cc1	9	3	14	-1	0	-9	.
CC(=O)N1CCN(c2ccc(NC(=S)NC(=O)C=Cc3ccccc3)cc2)CC1	29	2	1	.	.	.	.
O=C(N/N=C/c1cccs1)c1cccc(NC(=O)c2ccc(Cl)cc2)c1	.	.	.	.	.	46*	5
COC(=O)NC(Nc1sc2c(c1C(N)=O)CCCC2)(C(=O)OC)C(F)(F)F (stereo not given)	-1	-2	2	17*	0	-12	.
O=C1/C(=C\c2ccc(O)cc2)SC(=S)N1N=Cc1ccc(O)cc1	-7	1	2	.	.	.	.
C#CCOCCOCCOCCNc1nc(N2CCN(C(=O)C(C(C)CC)n3cc(C(N)COC(=O)C(F)(F)F)nn3)CC2)nc(N2CCN(C(=O)C(C(C)CC)n3cc(C(N)CC(C)C)nn3)CC2)n1 (stereo not given)	-11	19	2	.	.	.	.
CSc1ccc(/C=N\Nc2nncn2N)cc1	.	.	.	i	2	101*	-7
Oc1cc(Nc2ccccc2)cc2cccnc12	-6	-2	16	i	17	2	.
COc1ccccc1C=NNC(=O)Cn1cnc([N+](=O)[O-])n1	-10	-1	-4	.	.	.	.
O=C1NC[C@H](Cc2ccc(O)cc2)N(C[C@@H]2CCCN2C[C@H](Cc2ccc(O)cc2)N2C[C@H](Cc3ccccc3)N(CCc3ccccc3)C(=O)C2=O)C1=O	.	.	.	.	.	34*	-19
COC(=O)[C@@]12C[C@@H](CC(=O)NCc3ccc(OC)c(OC)c3)C(=O)N(Cc3ccco3)C1=CCC(C)(C)C2	.	.	.	.	.	37*	-11
Cc1cccc(-n2ncc3c(N)ncnc32)c1	12	.	4	0	-1	30*	-16
CCN1CCN(C2=C(NS(=O)(=O)c3ccc(Br)cc3)C(=O)c3ccccc3C2=O)CC1	0	6	7	0	-1	78*	19
CC(=O)OC1CC2(C)C(=NO)CCC2C2CCc3cc(O)ccc3C12 (stereo not given)	5	0	5	.	.	.	.
Cc1[nH]n(-c2ccccc2)c(=O)c1C(c1ccc(O)c([N+](=O)[O-])c1)c1c(C)[nH]n(-c2ccccc2)c1=O	1	.	1	-18	2	70*	-8
CC(C)(C)c1ccc(/C=N/Nc2nncn2N)cc1	.	.	.	-1	0	89*	5

High-throughput results as filed in PubChem.
